# ChEMBL document CHEMBL1156829
# The full ranking holds about 5,400 compounds; the median of “IFI” is about 2, and the highest 2% start at about 22. This excerpt belongs to a sample that is enriched for the highest values.
# Assay: NOVARTIS: Inhibition Frequency Index (IFI) - the number of HTS assays where a compound showed > 50% inhibition/induction, expressed as a percentage of the number of assays in which the compound was tested.
# Type: functional
row,Compound,IFI [%]
1,CCN1/C(=C/c2sc3ccc(Br)cc3[n+]2CC)C=Cc2ccccc21,15.4
2,O=C(C[n+]1cc(-c2ccccc2)n2c1CCC2)c1ccc(C2CCCCC2)cc1,12.5
3,O=S(=O)(NC1CCCC1)c1cccc2nonc12,0
4,CC[n+]1c(/C=C/N(C)c2ccccc2)sc(-c2ccccc2)c1-c1ccccc1,14.3
5,CC[n+]1c(/C=C2\Sc3ccc(C)cc3N2CCO)ccc2ccccc21,15.4
6,Nc1ccc(-c2nc3cc(Oc4ccc(Oc5ccc6[nH]c(-c7ccc(N)cc7)nc6c5)cc4)ccc3[nH]2)cc1,5.8
7,CC(=O)NC(CO)C(O)c1ccc([N+](=O)[O-])cc1 (stereo unspecified),0
8,CC(C)(C)c1ccc(CNC(=O)C(Cc2ccc(O)cc2)c2ccccc2)cc1 (stereo unspecified),0
9,CO[C@H]1C[C@H](C)Cc2cc(O)cc(c2)NC(=O)C(C)=CCC[C@H](OC)[C@@H](OC(N)=O)C(C)=CC(C)[C@H]1O (stereo partly specified),9.62
10,Cc1ccn(CC(=O)N2CCOc3c(cc(-c4csc5ccccc45)cc3OCCc3ccccn3)C2)n1,4
11,CCOC(=O)c1c(C)n(-c2ccccc2)c2ccc(O)cc12,2.54
12,CC[n+]1c(/C=C2\Sc3oc4ccccc4c3N2C)ccc2cc(C)ccc21,26.1
13,COc1ccc(-c2c[n+](CC(=O)c3ccc(Cl)cc3)c3n2CCC3)cc1,5
14,CCOC(=O)c1cnc2cc(OCC(C)C)c(OCC(C)C)cc2c1O,0.649
15,CN(C)c1oc(-c2ccc(Cl)cc2Cl)nc1[P+](c1ccccc1)(c1ccccc1)c1ccccc1,20.4
16,CC(C)CN1C(=O)c2ccccc2C(C(=O)Nc2ccc(C(C)C)cc2)C1c1cccs1 (stereo unspecified),6.06
17,CC(=O)N(C)C1=C(N2CCCC2)C(=O)c2ccccc2C1=O,0
18,CC(=O)N(Cc1ccc(F)cc1)C1=C(NCc2ccccc2)C(=O)c2ccccc2C1=O,23.1
19,c1ccc(Nc2nc(-c3ccccn3)cs2)nc1,18.1
20,O=C(C1=C(O)C(=O)N(CCCn2ccnc2)C1c1ccccc1[N+](=O)[O-])c1ccccc1 (stereo unspecified),0
21,CCOC(=O)c1cc(S(=O)(=O)NCc2ccc(F)cc2)n[nH]1,0
22,COCC(=O)NCc1ccc(OC2CCN(CC(c3ccccc3)c3ccccc3)CC2)cc1,1.41
23,COC(=O)C1=CNC=C(C(=O)OC)C1c1cc(OC)c(OC)c(OC)c1,2.38
24,O=C(Nc1ccc(NC(=O)c2ccco2)cc1Cl)c1ccccc1,0

row,Compound,IFI [%]
1,CCCOC(=O)C1=C(C)NC2=C(C(=O)CC(c3ccc(OC)c(OC)c3)C2)C1c1ccc(O)c(OCC)c1 (stereo unspecified),0
2,CC[n+]1c(C)cc2c([nH]c3ccccc32)c1C,3.03
3,CC[n+]1c(C=CN(C)c2ccccc2)oc(-c2ccccc2)c1-c1ccccc1,22.7
4,CCCN1/C(=C/c2sc3ccccc3[n+]2CC)C=Cc2ccccc21,23.1
5,CC(/C=C/C(=O)NO)=C\[C@@H](C)C(=O)c1ccc(N(C)C)cc1,22.6
6,CN(C)c1ccc(/C=C/c2cccc[n+]2C)cc1,6.3
7,CCN1/C(=C/C=C/c2sc3ccccc3[n+]2CC)Sc2ccccc21,21.7
8,Cc1ccc(Nc2nc(NCc3ccccc3)c3ccccc3n2)cc1,0
9,COc1ccc2[nH]c(=O)c(CN(C(=S)Nc3ccccc3OC)C3CCCC3)cc2c1,2.17
10,CC[n+]1c(C=CN(C)C)sc2ccccc21,4.62
11,CCN(CC)CCNc1nc(/C=C/c2ccc(Cl)cc2)nc2cc3ccccc3cc12,8.77
12,COc1ccccc1CN1CCc2nc(-c3cnccn3)sc2C1,9.86
13,COc1ccc(C2(CNCC(O)c3cccc([N+](=O)[O-])c3)CCCC2)cc1OC (stereo unspecified),0
14,COc1ccc(/C=C/c2nc(=O)c3ccccc3o2)cc1,0
15,COCCN1C(=O)c2[nH]nc(-c3ccccc3O)c2C1c1ccc(SC)cc1 (stereo unspecified),0
16,CC(=O)Nc1cc(C(=O)Nc2ccc(C3=NCCN3)cc2)ccc1C(=O)Nc1ccc(C2=NCCN2)cc1,0
17,CCc1cccc2c(C#N)cn(CC(=O)Nc3ccc(OC)cc3)c12,7.69
18,CC[n+]1c(C=CN(C)c2ccccc2)sc2ccc(Cl)cc21,9.09
19,Cc1c(C(=O)NCCN2CCCC2)cnn1-c1ncc2c(n1)-c1ccccc1SC2,2.59
20,FC(F)(F)c1cccc(Nc2nc3nonc3nc2Nc2ccc(Cl)cc2)c1,22.7
21,O=C(NC1CC1)C1CCN(c2cccc3c2C(=O)N(C2CCCCCCC2)C3=O)CC1,5.94
22,COc1cc(C(=O)NC2CC3CCC(C2)N3C2CC2)cc(OC)c1OC (stereo unspecified),0
23,O=S(=O)(Nc1cc(Sc2nc[nH]n2)c(O)c2ccccc12)c1ccc(F)cc1,23.1
24,C=CCSc1nc2sc3c(c2c(=O)n1-c1ccccc1)CCN(C)C3,7.55

row,Compound,IFI [%]
1,O=C(CCl)Nc1ccc(OC(F)F)cc1,0
2,CCN1C(=Cc2ccc3c4ccoc4ccc3[n+]2CC)C=Cc2c1ccc1occc21,28.6
3,Cc1ccc(S(=O)(=O)NC(Cc2ccccc2)C(=O)N2CCC(C3CCN(C(=O)c4ccc([N+](=O)[O-])o4)CC3)CC2)cc1 (stereo unspecified),7.69
4,Cc1ccc(Nc2nc3c(N)nnc(N)c3nc2Nc2ccc(C)cc2)cc1,2.98
5,CC(NCc1ccccc1)c1cc(Cl)ccc1O (stereo unspecified),0
6,Oc1ccc(C=NN=C(Nc2ccccn2)c2ccccn2)c(O)c1,23.1
7,C[n+]1c2ccccc2nc2ccc(NC3CCCCC3N)cc21 (stereo unspecified),23.1
8,Oc1c(C(Nc2ccccn2)c2cccc(Cl)c2Cl)ccc2cccnc12 (stereo unspecified),15.4
9,CCC(c1nc2ccccc2c(=O)n1-c1ccc(F)c(Cl)c1)N(CCc1ccccc1)C(=O)COc1ccccc1 (stereo unspecified),1.87
10,CCCCSc1oc(C)nc1[P+](c1ccccc1)(c1ccccc1)c1ccccc1,22.2
11,CCOC(=O)c1c(N=Cc2cccc(OC)c2O)sc2c1CCN(C)C2,0
12,CN(C)c1ccc(/C=C/c2cccc(/C=C/c3ccc(N(C)C)cc3)[n+]2C)cc1,25
13,COc1cc2c(-c3cc(Br)ccc3O)nc3c(c(-c4ccccc4)nn3-c3ccccc3)c2cc1OC,3.03
14,C=CCSc1oc(-c2ccco2)nc1[P+](c1ccccc1)(c1ccccc1)c1ccccc1,23.1
15,COc1ccc2c(c1)[nH]c1c(N3CCN(C(c4ccccc4)c4ccccc4)CC3)ncnc12,8.77
16,CCOc1ccc(S(=O)(=O)N=C2C=C(Nc3ccc(O)cc3)C(=O)c3ccccc32)cc1,15.4
17,CC1CCN(S(=O)(=O)c2ccc(C(=O)Nc3sc4c(c3C(N)=O)CCN(C)C4)cc2)CC1,0
18,COc1ccc(C2Nc3ccc4ccccc4c3C3=C2C(=O)CC(C)(C)C3)cc1Br (stereo unspecified),0
19,Brc1ccc(C=Nc2ccc(-c3nc4cc(-c5ccc6[nH]c(-c7ccc(N=Cc8ccc(Br)cc8)cc7)nc6c5)ccc4[nH]3)cc2)cc1,23.1
20,CN(C)c1cc[n+](CC(=O)c2ccc(Cl)cc2)cc1,0
21,Nc1ccc(-c2nc3cc(Cc4ccc5[nH]c(-c6ccc(N)cc6)nc5c4)ccc3[nH]2)cc1,10.3
22,Cc1nc([P+](c2ccccc2)(c2ccccc2)c2ccccc2)c(N2CCCCC2)o1,9.09
23,Cn1c(=O)c(Cl)c2c3c(c(Cl)ccc31)C(=O)c1ccccc1-2,3.03
24,COc1ccc(S(=O)(=O)N(C)CCCNc2ccnc3cc(Cl)ccc23)cc1,10.2

row,Compound,IFI [%]
1,CC1CN(C(=O)C(Cc2c[nH]c3ccccc23)NC(=O)C(c2ccccc2)c2ccccc2)CCN1C(=O)NCc1ccccc1 (stereo unspecified),0
2,Cc1ccc(-c2c3c4n(c(-c5ccc(Cl)cc5)cn4c2C(=O)Nc2ccccc2Cl)CCCC3)cc1,6.06
3,CC(C)CC[n+]1ccccc1C=Cc1ccc(N(C)C)cc1,15.4
4,c1ccc(-c2cc(NCCCN3CCOCC3)nc(-c3ccccn3)n2)nc1,15.4
5,Cc1occc1C(=O)NN=C/C(Cl)=C/c1ccccc1,7.69
6,C=CCSc1nc(N)c2c3c(sc2n1)CN(CCC)CC3,14
7,COC(=O)c1sc(-c2ccccc2)cc1NC(=O)c1ccc(S(=O)(=O)N2CCCCCC2)cc1,0
8,c1ccc(Oc2ccc(Nc3nc4nonc4nc3Nc3ccc(Oc4ccccc4)cc3)cc2)cc1,0
9,CCN1C=Cc2ccccc2/C1=C\c1ccc2ccccc2[n+]1CC,23.6
10,NCC(c1ccc(F)cc1)c1ccc(F)cc1,0
11,CC1(C)C2CCC(C2)C1(C)NC(=S)NN=Cc1ccccn1 (stereo unspecified),26
12,Cc1ccn2c(NC(C)(C)CC(C)(C)C)c(-c3ccccc3OC(=O)c3ccc(C)c([N+](=O)[O-])c3)nc2c1,3.74
13,N#CC(c1ccc(C(F)(F)F)cc1)c1ccc2c(C(F)(F)F)cc(C(F)(F)F)nc2n1 (stereo unspecified),26.3
14,COc1cccc2c1C(=O)C1C(O)=C3C(=C(O)C1C2=O)CC(O)(C(C)=NN=C1CC(C)(C)N(O)C(C)(C)C1)CC3OC1CC(C)(N)C(O)CO1 (stereo unspecified),21.4
15,CN(C)c1ccc(-c2cc(-c3ccccc3)[s+]c(-c3ccccc3)c2)cc1,31.4
16,Cc1oc2c(c1C(=O)NC1CCS(=O)(=O)C1)C(=O)c1ccccc1C2=O (stereo unspecified),29.7
17,CC[n+]1c(/C=C/C=C2\N(C)c3ccccc3C2(C)C)n(-c2ccccc2)c2cc(Cl)ccc21,33.3
18,CC1CCC(C(C)C)C(OC(=O)Cn2c(-c3ccccc3)[n+](C)c3ccccc32)C1 (stereo unspecified),13.1
19,COc1ccccc1NC1=CC(=NS(=O)(=O)c2cccs2)c2ccccc2C1=O,7.69
20,CC1=C(C(=O)Nc2ccccn2)C(c2ccc(O)cc2)n2ncnc2N1 (stereo unspecified),0
21,O=C1N(c2ccccc2)C[C@@H]2C[C@@H](c3ccc4nonc4c3)N3CCC[C@@]123,7.69
22,CCOc1ccc(-c2nc(NC(=O)CS(=O)(=O)c3ccccc3)sc2C)cc1,0
23,Cc1ccc(S(=O)(=O)c2c(COC(=O)c3cccc(C)c3)c(-c3ccccc3)nn2C)cc1,3.9
24,CC(C)C[C@@H](NC(=O)[C@H](C)NC(=O)CNC(=O)[C@@H](NC=O)C(C)C)C(=O)N[C@@H](C)C(=O)N[C@@H](C(=O)N[C@H](C(=O)N[C@@H](C(=O)N[C@@H](Cc1c[nH]c2ccccc12)C(=O)N[C@H](CC(C)C)C(=O)N[C@@H](Cc1c[nH]c2ccccc12)C(=O)N[C@H](CC(C)C)C(=O)N[C@@H](Cc1c[nH]c2ccccc12)C(=O)N[C@H](CC(C)C)C(=O)N[C@@H](Cc1c[nH]c2ccccc12)C(=O)NCCO)C(C)C)C(C)C)C(C)C,27.6
